Experimental data as given in PubChem BioAssay (NCATS).
Inconclusive results are not listed. Activity calls are given as the source filed them. Calls follow the shape of the dose curve; as a rule, active = well fitted curve in the direction sought with a large enough effect; inconclusive = small, poorly fitted or top-dose-only effect, or another doubt; inactive = no such curve, though single readings can be large; an effect the other way counts as inactive or inconclusive.

Key:
[1] = qHTS to identify inhibitors of the type 1 interferon - major histocompatibility complex class I in skeletal muscle: primary screen against the NCATS LOPAC collection (AID 1347405);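 also: lytic HiBiT luminescence reporting HLA-B protein level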
How it was run: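 After 24 h at 37 C with compounds (7-point, 1:4.3 dilutions, 46 uM top final) plus 4 ng/ml IFN-beta, luminescence from lytic HiBiT detection was measured. HLA-B*08:01 in C25cl48 myoblasts carried an endogenous C-terminal HiBiT tag; medium lacked dexamethasone.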

[2] = qHTS to identify inhibitors of the type 1 interferon - major histocompatibility complex class I in skeletal muscle: primary screen against the NCATS Pharmaceutical Collection (AID 1347407);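 also: luminescence of HiBiT knocked into endogenous HLA-B as interferon-induced MHC class I level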; also: potency is read from the fitted curve at half-maximal effect
How it was run: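 A qHTS format is used: 8-point, 1:5 compound series with 46 uM top final concentration, applied alongside 4 ng/ml IFN-beta to HLA-B*08:01-HiBiT knock-in myoblasts. Luminescence is measured after 24 h treatment.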

[3] = qHTS for inhibitors of adenylyl cyclases using a fission yeast platform: a pilot screen against the NCATS LOPAC library (AID 1347410)
How it was run: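 Inhibition of GNAS-stimulated AC9 activity in S. pombe was inferred from derepression of a PKA-repressed fbp1-GFP reporter, measured as cytometric fluorescence after 18 h at 30C with compounds at up to 57 µM.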

[4] = molecular target: Protein phosphatase 1D (Homo sapiens) (UniProt O15297); assay: RapidFire Mass Spectrometry qHTS Assay for Modulators of WT P53-Induced Phosphatase 1 (WIP1) (AID 1347424);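 also: amount of dephosphorylated VEPPL-S-QETFS peptide product formed by WIP1; series mostly up to about 63 µM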
Sequence of Protein phosphatase 1D (Homo sapiens) (O15297 whole entry, looked up): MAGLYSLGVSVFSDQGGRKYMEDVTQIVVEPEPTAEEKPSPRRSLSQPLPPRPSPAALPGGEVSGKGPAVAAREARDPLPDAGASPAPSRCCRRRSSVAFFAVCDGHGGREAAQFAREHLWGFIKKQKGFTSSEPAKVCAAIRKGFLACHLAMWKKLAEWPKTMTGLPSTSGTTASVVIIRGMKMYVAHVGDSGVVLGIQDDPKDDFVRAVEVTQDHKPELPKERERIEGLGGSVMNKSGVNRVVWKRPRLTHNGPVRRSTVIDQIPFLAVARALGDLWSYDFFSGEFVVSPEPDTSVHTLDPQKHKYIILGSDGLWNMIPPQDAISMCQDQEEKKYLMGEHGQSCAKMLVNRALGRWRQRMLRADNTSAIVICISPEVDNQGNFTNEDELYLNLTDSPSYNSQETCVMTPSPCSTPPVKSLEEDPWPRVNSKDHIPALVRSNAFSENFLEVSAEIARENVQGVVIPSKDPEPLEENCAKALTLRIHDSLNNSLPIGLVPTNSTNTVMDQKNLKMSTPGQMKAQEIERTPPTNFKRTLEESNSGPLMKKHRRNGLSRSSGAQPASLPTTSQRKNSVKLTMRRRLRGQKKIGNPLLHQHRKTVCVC
How it was run: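 RapidFire mass spectrometry measured dephosphorylated peptide after 5 min room-temperature reaction of 2 uM VEPPL-pS-QETFS with 10 nM WIP1 (50 mM Tris-HCl pH 7.5, 30 mM MgCl2, 0.1 mM EGTA, BSA), following 1 hr compound preincubation; 1 uM isotope-labelled product standard.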

[5] = molecular target: Protein phosphatase 1D (Homo sapiens) (UniProt O15297); assay: Rhodamine-PBP qHTS Assay for Modulators of WT P53-Induced Phosphatase 1 (WIP1) (AID 1347425)
How it was run: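 Steps: enzyme with Rh-PBP sensor and compounds, room-temperature incubation of 1 hr, baseline read, addition of VEPPL-pS-QETFS (10 uM final), kinetic fluorescence reads at 525/598 nm. Activity equals final minus baseline signal.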

[6] = Validation qHTS assay for inhibitors of Activation Induced Cytidine Deaminase (AID): UDG Counterscreen signal (AID 1347427)
How it was run: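 Fluorescence at 560 nm excitation, 665 nm emission reports UDG signal after 250 mM NaOH (2x) addition and 30 min. Enzymes (AID 1 uM, UDG 2 U/mL, at 4/3x) preincubated 10 min with compound, then 4 h with 4x 250 nM DJC20/DJC23 substrate at room temperature.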

[7] = molecular target: Single-stranded DNA cytosine deaminase (Homo sapiens) (UniProt Q9GZX7); assay: Validation qHTS assay for inhibitors of Activation Induced Cytidine Deaminase (AID): AID signal (AID 1347429)
Sequence of Single-stranded DNA cytosine deaminase (Homo sapiens) (Q9GZX7 whole entry, looked up): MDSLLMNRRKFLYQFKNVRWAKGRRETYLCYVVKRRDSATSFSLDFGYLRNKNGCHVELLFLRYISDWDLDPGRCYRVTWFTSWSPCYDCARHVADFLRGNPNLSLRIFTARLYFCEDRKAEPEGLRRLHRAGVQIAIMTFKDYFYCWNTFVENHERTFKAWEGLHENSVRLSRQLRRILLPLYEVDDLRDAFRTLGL
How it was run: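 Compounds (final up to 114 uM) preincubated with AID plus UDG; 250 nM DJC20/DJC23 substrate mix (4x stock) added, 4 hr at room temperature, then NaOH, 30 min. Read 1 fluorescence at 540 nm excitation, 590 nm emission.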

[8] = qHTS to identify inhibitors of the type 1 interferon - major histocompatibility complex class I in skeletal muscle: primary screen against the NCATS Mechanism Interrogation Plate v5.0 (MIPE) Libary (AID 1347411); also: nearly all actives have a fitted effect of over 65% in size
How it was run: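 Luminescence from CRISPR HiBit-tagged endogenous HLA-B in human myoblasts reported MHC class I level after 24 h of IFN-beta (4 ng/ml) plus compound. Compounds ran as 11-point 1:3 series, top 46 uM final.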

Measured: Potency

CC(=O)[C@H]1CC[C@H]2[C@@H]3CC[C@H]4C[C@H](O)CC[C@]4(C)[C@H]3C(=O)C[C@]12C
inactive: [1] | [2] | [3] | [4] | [5] | [6] | [7]

N#CC(C#N)=Cc1ccc(O)c(O)c1
inactive: [1] | [2] | [3] | [4] | [5] | [6] | [7]

Cn1c(CCCC(=O)O)nc2cc(N(CCCl)CCCl)ccc21
inactive: [1] | [2] | [3] | [8] | [4] | [5]

C#CCN(C)[C@H](C)Cc1ccccc1
inactive: [2] | [8] | [4] | [5]

CC(CCc1ccccc1)NC(C)C(O)c1ccc(O)cc1 (stereo unspecified)
inactive: [1] | [2] | [3] | [5] | [6] | [7]

CC(=O)[C@H]1CC[C@H]2[C@@H]3CC[C@H]4C[C@](C)(O)CC[C@]4(C)[C@H]3CC[C@]12C
inactive: [1] | [2] | [3] | [4] | [5] | [6] | [7]

c1ccc2c(c1)OCC(C1=NCCN1)O2 (stereo unspecified)
inactive: [2] | [3] | [4] | [5] | [6] | [7]

NN=C(N)N
inactive: [1] | [2] | [3] | [8] | [4] | [5] | [6] | [7]

COc1ccccc1N1CCNCC1
inactive: [1] | [2] | [3] | [4] | [5] | [6] | [7]

CC(C)=CCOc1c2occc2cc2ccc(=O)oc12
inactive: [1] | [2] | [3] | [4] | [5] | [6] | [7]

C[C@]12CCC(=O)C(O)=C1CC[C@@H]1[C@@H]2CC[C@]2(C)C(=O)CC[C@@H]12
inactive: [6] | [7]

CNC(=O)c1ccc(N2C(=S)N(c3ccc(C#N)c(C(F)(F)F)c3)C(=O)C23CCC3)cc1F
inactive: [8]

CCCC1CCCCN1 (stereo unspecified)
inactive: [2] | [4] | [5]

Oc1ccccc1-c1ccccc1
inactive: [2] | [4] | [5]

CC1OC(C)OC(C)O1 (stereo unspecified)
inactive: [2] | [4] | [5]

CN1C(=S)CN=C(c2ccccc2)c2cc(Cl)ccc21
inactive: [2] | [4] | [5]

C[C@H]1O[C@@H](O[C@H]2[C@@H](O)C[C@H](O[C@H]3[C@@H](O)C[C@H](O[C@H]4CC[C@@]5(C)[C@H](CC[C@@H]6[C@@H]5CC[C@]5(C)[C@@H](C7=CC(=O)OC7)CC[C@]65O)C4)O[C@@H]3C)O[C@@H]2C)C[C@H](O)[C@@H]1O
inactive: [4] | [5]
active: [2] 0.0264 µM

O=C(O)C(=O)c1cn(Cc2ccccc2)c2ccc(-c3ccc(OC(F)(F)F)cc3)cc12
inactive: [8]

Cc1ccc(-c2nc3ccc(C)cn3c2CC(=O)N(C)C)cc1
inactive: [2] | [4] | [5]

CC(C)(C)NCC(O)c1cc(Cl)c(N)c(Cl)c1 (stereo unspecified)
inactive: [2] | [4] | [5]

CCC(=O)C(CC(C)N(C)C)(c1ccccc1)c1ccccc1 (stereo unspecified)
inactive: [4] | [5]

CCN(CC)C(=O)N[C@@H]1C=C2c3cccc4[nH]cc(c34)C[C@@H]2N(C)C1
inactive: [2] | [4] | [5]

O=C1CC[C@@]2(O)[C@H]3Cc4ccc(O)c5c4[C@@]2(CCN3CC2CC2)[C@H]1O5
inactive: [4] | [5]

COC1(CS(=O)c2ccccc2)CCN(CCc2c[nH]c3ccc(F)cc23)CC1 (stereo unspecified)
inactive: [8]

CN(C)CCc1ccc(O)cc1
inactive: [2] | [5]

Oc1cccc2cccnc12
inactive: [2] | [4] | [5]

c1ccc2c(c1)Nc1ccccc1S2
inactive: [2] | [4] | [5]

O=C(NC(O)C(Cl)(Cl)Cl)NC(O)C(Cl)(Cl)Cl (stereo unspecified)
inactive: [2] | [4] | [5]

Clc1ccc(COC(Cn2ccnc2)c2ccc(Cl)cc2Cl)cc1 (stereo unspecified)
inactive: [4] | [5]

CC(C)=CC1C(C(=O)OCc2cccc(Oc3ccccc3)c2)C1(C)C (stereo unspecified)
inactive: [2] | [4] | [5]

CC(C)NCC(O)c1ccccc1Cl (stereo unspecified)
inactive: [2] | [4] | [5]

C#CCOC(C(=O)OCCN(C)C)(c1ccccc1)c1ccccc1
inactive: [2] | [4] | [5]

Cc1cc(SCc2sc(-c3ccc(C(F)(F)F)c(F)c3)nc2C)ccc1OCC(=O)O
inactive: [8]

COC[C@H]1OC(=O)c2coc3c2[C@@]1(C)C1=C(C3=O)C2CCC(=O)[C@@]2(C)C[C@H]1OC(C)=O (stereo partly specified)
inactive: [3] | [6] | [7]

Fc1ccc(C(OCCN2CCN(CCCc3ccccc3)CC2)c2ccc(F)cc2)cc1
inactive: [3] | [4] | [5] | [6] | [7]

CCC(COC(=O)c1cc(OC)c(OC)c(OC)c1)(c1ccccc1)N(C)C (stereo unspecified)
inactive: [2] | [4] | [5]

C[C@]12C/C(=C/O)C(=O)C[C@@H]1CC[C@@H]1[C@@H]2CC[C@@]2(C)[C@H]1CC[C@]2(C)O
inactive: [4] | [5]

COc1ccc(C(=O)c2c(C)n(CCN3CCOCC3)c3ccccc23)cc1
inactive: [2] | [4] | [5]

CC(=O)Nc1cc([As](=O)(O)O)ccc1O
inactive: [2] | [5]

CCCC(C)(COC(N)=O)COC(=O)NC(C)C (stereo unspecified)
inactive: [2] | [4] | [5] | [6] | [7]

O=c1[nH]c2ccccc2n1C1CCN(CCCC(c2ccc(F)cc2)c2ccc(F)cc2)CC1
inactive: [3] | [4] | [5] | [6] | [7]

CO[C@]12CC[C@@]3(C[C@@H]1[C@](C)(O)C(C)(C)C)[C@@H]1Cc4ccc(O)c5c4[C@@]3(CCN1CC1CC1)[C@H]2O5
active: [2] 48.1 µM
inactive: [4] | [5]

C=C(C)[C@H]1Cc2c(ccc3c2O[C@@H]2COc4cc(OC)c(OC)cc4[C@@H]2C3=O)O1
inactive: [4] | [5]

CN(C)CCN(C)CCc1ccc(Cl)c(Cl)c1
inactive: [8]

CC(C)(C)CC(C)(C)c1ccc(O)cc1
inactive: [2] | [4] | [5]

CCN(CC)CCN1C(=O)CN=C(c2ccccc2F)c2cc(Cl)ccc21
inactive: [2] | [4] | [5]
